ChEMBL document CHEMBL3988442, “University of Dundee, Small-Polar-MMV Screening Library” (2021)
For part of these data: Results with a measured potency or affinity are listed apart.

Assays:
Set-up in all cases: scale not given: direction of the effect not stated beside the values
[1] = molecular target: Protein translocase subunit SecA (Escherichia coli (strain K12)) (UniProt P10408); experiment: Assay to Identify E. coli SecA ATPase Inhibitors; format: functional; conditions: 30 µM
[2] = molecular target: T1, Ubiquitin-activating enzyme e1, putative (Leishmania donovani (strain BPK282A1)) (UniProt E9BSI1); experiment: Leishmania donovani Ubiquitin Activating Enzyme (LdE1); format: functional; conditions: 30 µM
T1 sequence (whole entry): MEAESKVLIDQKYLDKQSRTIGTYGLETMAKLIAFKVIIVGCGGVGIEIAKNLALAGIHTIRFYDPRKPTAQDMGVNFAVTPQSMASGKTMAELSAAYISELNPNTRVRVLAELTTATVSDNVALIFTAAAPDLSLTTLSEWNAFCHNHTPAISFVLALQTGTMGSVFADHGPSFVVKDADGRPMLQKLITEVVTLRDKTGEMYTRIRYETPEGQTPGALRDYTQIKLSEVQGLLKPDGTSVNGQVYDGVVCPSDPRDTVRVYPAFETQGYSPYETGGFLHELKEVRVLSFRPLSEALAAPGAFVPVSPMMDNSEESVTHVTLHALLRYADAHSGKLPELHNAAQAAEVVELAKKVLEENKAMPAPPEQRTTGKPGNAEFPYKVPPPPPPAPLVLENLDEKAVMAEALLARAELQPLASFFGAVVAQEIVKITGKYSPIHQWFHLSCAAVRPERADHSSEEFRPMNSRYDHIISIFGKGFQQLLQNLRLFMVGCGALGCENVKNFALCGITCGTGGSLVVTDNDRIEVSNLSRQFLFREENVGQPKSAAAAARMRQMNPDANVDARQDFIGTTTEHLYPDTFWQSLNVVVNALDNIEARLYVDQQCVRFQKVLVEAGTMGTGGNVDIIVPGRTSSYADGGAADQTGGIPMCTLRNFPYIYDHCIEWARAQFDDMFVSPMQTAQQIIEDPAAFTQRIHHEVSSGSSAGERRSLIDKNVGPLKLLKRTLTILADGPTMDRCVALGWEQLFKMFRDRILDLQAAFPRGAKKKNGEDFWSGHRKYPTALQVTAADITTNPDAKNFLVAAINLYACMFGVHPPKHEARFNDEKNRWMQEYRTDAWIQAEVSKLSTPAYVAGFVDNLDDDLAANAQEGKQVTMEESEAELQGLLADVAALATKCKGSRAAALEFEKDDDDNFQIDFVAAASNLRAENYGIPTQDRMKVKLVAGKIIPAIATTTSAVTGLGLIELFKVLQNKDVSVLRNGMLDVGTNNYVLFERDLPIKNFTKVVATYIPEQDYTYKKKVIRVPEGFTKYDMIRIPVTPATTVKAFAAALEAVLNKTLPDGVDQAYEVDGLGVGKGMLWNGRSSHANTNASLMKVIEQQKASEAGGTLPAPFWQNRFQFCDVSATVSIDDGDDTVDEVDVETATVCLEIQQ

[3] = molecular target: AMP-activated protein kinase, AMPK (Homo sapiens) (UniProt P54646+O43741+P54619+Q9UGJ0+Q9Y478+Q13131+Q9UGI9); experiment: AMP-dependent Kinase enzyme assay. An in vitro enzyme assay that detects ADP turnover that is directly proportional to AMPK activity. This uses naive AMPK that is activated during the assay with MK-8722; format: functional; conditions: 30 µM
[4] = molecular target: Sialic acid-binding Ig-like lectin 9 (Homo sapiens) (UniProt Q9Y336); experiment: Hs-Siglec9 ALPHAscreen SOP 20170721; conditions: 10 µM
[5] = tested on: Trypanosoma cruzi; experiment: Trypanosoma cruzi phosphomannomutase and mannose-1-phosphate guanylyltransferase assay; format: functional; conditions: 10 µM
[6] = molecular target: T2, Arginase-2, mitochondrial (Homo sapiens) (UniProt P78540); experiment: in vitro enzyme assay to detect the production of urea directly proportional to the activity of Arginase II; format: functional; conditions: 33.3 µM; note: in the data most compounds retested in dose-response had high values
T2 sequence (whole entry): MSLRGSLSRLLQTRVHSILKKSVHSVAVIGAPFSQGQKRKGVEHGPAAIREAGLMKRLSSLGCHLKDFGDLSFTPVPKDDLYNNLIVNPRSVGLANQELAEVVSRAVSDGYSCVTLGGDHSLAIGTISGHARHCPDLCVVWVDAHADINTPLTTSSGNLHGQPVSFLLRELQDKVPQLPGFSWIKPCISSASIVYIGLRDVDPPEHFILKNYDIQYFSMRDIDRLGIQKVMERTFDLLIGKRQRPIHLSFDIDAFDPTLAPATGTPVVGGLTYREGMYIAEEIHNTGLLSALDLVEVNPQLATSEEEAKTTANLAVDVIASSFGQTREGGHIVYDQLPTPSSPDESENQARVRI

[7] = molecular target: T3, Proteasome subunit beta (Trypanosoma cruzi) (UniProt O96673); experiment: Trypanosoma cruzi proteasome chymotrypsin-like activity (TcProtChymo) assay.; note: in the data most compounds retested in dose-response had high values; format: functional; conditions: 9.37 µM
T3 sequence (whole entry): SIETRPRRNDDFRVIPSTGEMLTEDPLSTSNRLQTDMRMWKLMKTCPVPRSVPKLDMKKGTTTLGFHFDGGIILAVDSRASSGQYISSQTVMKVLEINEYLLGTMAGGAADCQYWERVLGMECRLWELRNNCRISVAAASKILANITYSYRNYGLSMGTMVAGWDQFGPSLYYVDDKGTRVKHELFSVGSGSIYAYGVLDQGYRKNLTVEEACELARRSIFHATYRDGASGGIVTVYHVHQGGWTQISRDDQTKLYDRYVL

[8] = species on record: Homo sapiens; experiment: To identify inhibition of the IFN signalling (Jak-Stat) pathway via expression of an eGFP reporter gene under the control of an IFN-stimulated response element (ISRE) containing MxA promoter.; format: functional; conditions: 30 µM
[9] = molecular target: T4, Tyrosyl-tRNA synthetase, putative (Trypanosoma cruzi (strain CL Brener)) (UniProt Q4DSP6); experiment: Trypanosoma cruzi tyrosyl tRNA synthetase (TcYRS) _High Tyrosine SOP; format: functional; conditions: 30 µM; note: in the data most compounds retested in dose-response had high values
T4 sequence (whole entry): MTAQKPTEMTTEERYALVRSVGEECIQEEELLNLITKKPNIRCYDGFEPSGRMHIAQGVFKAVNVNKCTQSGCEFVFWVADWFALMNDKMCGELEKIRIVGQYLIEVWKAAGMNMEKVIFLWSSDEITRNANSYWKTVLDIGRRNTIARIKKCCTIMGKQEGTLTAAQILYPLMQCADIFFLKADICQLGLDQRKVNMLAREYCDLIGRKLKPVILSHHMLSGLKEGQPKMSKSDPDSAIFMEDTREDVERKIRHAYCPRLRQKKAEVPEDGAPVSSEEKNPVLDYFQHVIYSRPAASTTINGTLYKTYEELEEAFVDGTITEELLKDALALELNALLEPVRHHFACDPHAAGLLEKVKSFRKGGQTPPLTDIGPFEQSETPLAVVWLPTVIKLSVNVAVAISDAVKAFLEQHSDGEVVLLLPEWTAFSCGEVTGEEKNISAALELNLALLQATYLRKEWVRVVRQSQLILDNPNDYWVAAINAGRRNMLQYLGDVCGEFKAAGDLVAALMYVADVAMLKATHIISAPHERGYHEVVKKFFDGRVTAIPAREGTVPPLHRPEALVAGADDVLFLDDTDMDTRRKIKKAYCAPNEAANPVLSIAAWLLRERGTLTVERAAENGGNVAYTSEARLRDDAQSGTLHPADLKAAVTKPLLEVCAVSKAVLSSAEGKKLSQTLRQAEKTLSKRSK

[10] = molecular target: T4, Tyrosyl-tRNA synthetase, putative (Trypanosoma cruzi (strain CL Brener)); experiment: Trypanosoma cruzi tyrosyl tRNA synthetase (TcYRS) SOP; format: functional; conditions: 30 µM
[11] = molecular target: Chromo domain-containing protein 1 (Saccharomyces cerevisiae (strain ATCC 204508 / S288c) (Baker's yeast)) (UniProt P32657); experiment: ScCHD-1 Enzyme Inhibition Assay; format: functional; conditions: 30 µM; note: in the data most compounds retested in dose-response had high values
Sequence of Chromo domain-containing protein 1 (Saccharomyces cerevisiae (strain ATCC 204508 / S288c) (Baker's yeast)) (P32657 whole entry, the tested form may be a part): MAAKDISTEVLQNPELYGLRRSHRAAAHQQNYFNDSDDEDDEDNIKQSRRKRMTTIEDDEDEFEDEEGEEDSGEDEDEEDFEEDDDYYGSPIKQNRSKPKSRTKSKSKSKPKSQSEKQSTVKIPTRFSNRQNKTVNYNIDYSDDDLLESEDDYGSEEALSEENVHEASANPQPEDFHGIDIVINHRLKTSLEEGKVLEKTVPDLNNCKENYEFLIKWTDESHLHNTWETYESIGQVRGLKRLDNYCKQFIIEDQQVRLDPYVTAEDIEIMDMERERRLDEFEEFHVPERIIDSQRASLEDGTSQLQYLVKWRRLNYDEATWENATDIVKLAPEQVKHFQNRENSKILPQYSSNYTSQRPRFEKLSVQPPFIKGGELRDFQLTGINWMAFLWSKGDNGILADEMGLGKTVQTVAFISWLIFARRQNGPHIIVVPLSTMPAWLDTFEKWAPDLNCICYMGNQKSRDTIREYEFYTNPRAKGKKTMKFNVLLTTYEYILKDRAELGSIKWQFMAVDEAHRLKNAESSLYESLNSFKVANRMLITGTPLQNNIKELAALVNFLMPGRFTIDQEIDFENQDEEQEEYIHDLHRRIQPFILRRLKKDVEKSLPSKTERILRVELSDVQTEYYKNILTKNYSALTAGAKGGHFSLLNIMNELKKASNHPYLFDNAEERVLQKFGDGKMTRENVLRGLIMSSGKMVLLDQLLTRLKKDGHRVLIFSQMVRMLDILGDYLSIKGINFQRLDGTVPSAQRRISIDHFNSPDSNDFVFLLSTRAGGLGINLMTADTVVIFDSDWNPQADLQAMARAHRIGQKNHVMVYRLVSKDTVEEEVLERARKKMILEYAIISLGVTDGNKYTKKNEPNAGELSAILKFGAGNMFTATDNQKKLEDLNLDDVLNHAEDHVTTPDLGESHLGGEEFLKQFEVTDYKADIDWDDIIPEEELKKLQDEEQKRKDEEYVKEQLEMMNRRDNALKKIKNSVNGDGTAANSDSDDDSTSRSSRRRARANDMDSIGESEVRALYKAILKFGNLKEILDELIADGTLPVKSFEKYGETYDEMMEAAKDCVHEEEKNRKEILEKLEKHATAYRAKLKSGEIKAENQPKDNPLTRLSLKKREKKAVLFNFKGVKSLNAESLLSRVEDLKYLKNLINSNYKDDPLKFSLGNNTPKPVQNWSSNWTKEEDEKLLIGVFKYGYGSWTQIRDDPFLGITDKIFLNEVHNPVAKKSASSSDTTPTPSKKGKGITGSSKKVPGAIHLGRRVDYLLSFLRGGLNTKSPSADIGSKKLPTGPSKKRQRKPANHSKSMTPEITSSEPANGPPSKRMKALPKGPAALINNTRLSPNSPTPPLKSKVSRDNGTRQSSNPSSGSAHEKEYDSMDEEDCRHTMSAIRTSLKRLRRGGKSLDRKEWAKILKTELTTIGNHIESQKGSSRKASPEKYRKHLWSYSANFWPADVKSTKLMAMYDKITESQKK

Sequence of Sialic acid-binding Ig-like lectin 9 (Homo sapiens) (Q9Y336 whole entry): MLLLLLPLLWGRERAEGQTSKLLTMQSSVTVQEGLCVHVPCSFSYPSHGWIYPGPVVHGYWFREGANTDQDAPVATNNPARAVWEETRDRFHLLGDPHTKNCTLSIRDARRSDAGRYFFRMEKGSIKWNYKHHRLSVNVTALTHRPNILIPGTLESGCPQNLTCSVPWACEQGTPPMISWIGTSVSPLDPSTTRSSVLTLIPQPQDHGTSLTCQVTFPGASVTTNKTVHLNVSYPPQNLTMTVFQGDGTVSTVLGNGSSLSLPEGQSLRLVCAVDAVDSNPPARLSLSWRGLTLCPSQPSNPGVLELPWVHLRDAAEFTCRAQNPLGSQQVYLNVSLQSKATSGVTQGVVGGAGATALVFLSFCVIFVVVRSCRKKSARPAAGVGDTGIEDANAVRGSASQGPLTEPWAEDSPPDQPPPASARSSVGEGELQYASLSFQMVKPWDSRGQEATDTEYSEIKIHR
Sequence of Protein translocase subunit SecA (Escherichia coli (strain K12)) (P10408 whole entry): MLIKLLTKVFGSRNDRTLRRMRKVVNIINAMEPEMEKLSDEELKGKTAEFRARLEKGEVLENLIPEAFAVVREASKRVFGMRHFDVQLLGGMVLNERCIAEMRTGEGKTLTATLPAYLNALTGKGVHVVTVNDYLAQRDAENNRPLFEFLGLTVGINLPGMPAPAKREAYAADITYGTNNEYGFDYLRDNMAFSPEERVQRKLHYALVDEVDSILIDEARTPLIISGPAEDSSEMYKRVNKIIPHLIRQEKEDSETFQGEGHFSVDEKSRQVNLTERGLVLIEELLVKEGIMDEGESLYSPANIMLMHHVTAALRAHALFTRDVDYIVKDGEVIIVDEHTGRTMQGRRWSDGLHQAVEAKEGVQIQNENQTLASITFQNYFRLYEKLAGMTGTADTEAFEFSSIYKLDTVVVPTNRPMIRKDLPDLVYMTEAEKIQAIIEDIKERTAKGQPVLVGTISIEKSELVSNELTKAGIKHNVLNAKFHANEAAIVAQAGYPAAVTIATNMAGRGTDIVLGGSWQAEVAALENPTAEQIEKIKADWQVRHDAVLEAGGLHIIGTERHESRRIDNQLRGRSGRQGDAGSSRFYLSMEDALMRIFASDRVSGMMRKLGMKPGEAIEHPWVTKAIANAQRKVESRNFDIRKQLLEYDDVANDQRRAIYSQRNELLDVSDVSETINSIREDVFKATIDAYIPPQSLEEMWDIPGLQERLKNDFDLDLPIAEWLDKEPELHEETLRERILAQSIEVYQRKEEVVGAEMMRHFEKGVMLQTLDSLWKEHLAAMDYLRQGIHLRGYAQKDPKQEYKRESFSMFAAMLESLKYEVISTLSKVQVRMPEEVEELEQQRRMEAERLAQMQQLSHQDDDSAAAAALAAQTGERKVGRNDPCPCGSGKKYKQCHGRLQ

Compound	Percent Effect [1] [%]	Percent Effect [2] [%]	Percent Effect [3] [%]	Percent Effect [4] [%]	Percent Effect [5] [%]	Percent Effect [6] [%]	Percent Effect [7] [%]	Percent Effect [8] [%]	Percent Effect [9] [%]	Percent Effect [10] [%]	Percent Effect [11] [%]
COc1ccc(C2OC(COc3ccccc3Br)=NN2C(C)=O)cc1 (centres undefined)	-1.41	13	-0.88	-8.22	-5.23	3.23	9.22	4.18	0	1.28	-8.68
CS(=O)(=O)N1CCc2c(cccc2NC(=O)CC(F)(F)F)C1	-3.17	5.26	4.53	-1.3	-2.04	0	11.8	-9.3	4.25	10.4	-6.43
CC(C)CCN1CCC2(CC1)CN(C(=O)c1cnccn1)CCO2	-4.82	2.67	2.65	7.36	0.772	-57.9	0.855	-13.7	4.17	12.5	-3.24
Cc1nc(NCc2ccc(C)o2)cc(C(=O)N2CCOCC2)n1	-5.2	15.6	-13.8	14.3	9.14	-55.2	10.5	4.67	4.3	8.64	-6.33
Cc1ccc(NC(=O)Nc2cnc(N3CCN(C)CC3)nc2)c(Cl)c1	-1.85	13	2.69	2.29	2.27	-5.81	5.22	6.92	6.35	11.5	-9.57
Cc1nn(C)c(C)c1C1CCCN1C(=O)c1ccc(NC2CC2)nc1 (centres undefined)	-1.33	16.2	-3.14	10.9	0.464	-4.25	5.92	22.6	7.92	18.3	-2.71
CN(Cc1nnc2n1CCC2)C(=O)NCCc1ccc2c(c1)OCO2	-3.06	21.6	-5.22	-0.223	-5.38	-2.4	10.6	18.3	7.39	16.1	-6.24
c1ccc(C2CCCN2Cc2nnnn2C2CC2)cc1 (centres undefined)	-4.62	-6.94	-1.81	-5.25	-3.01	-1.32	9.12	-12.1	3.16	0	7.75
CCN1CCN(S(=O)(=O)c2ncn(C)c2Cl)CC1	-6.34	6.94	-0.0263	3.04	-3.79	1.77	21.4	6.76	1.05	10.3	-1.92
